40 compounds from PubChem BioAssay (EPA / NIEHS) can be followed below.

Each structure is given as a SMILES string. Activity calls are given as the source filed them. The calls were made as follows: active = hit-call score of the fitted dose curve at least 0.9, where 1 is the maximum; inactive = score below 0.9.

Chain of Paired box protein Pax-6 (Homo sapiens) (P26367 whole entry, looked up): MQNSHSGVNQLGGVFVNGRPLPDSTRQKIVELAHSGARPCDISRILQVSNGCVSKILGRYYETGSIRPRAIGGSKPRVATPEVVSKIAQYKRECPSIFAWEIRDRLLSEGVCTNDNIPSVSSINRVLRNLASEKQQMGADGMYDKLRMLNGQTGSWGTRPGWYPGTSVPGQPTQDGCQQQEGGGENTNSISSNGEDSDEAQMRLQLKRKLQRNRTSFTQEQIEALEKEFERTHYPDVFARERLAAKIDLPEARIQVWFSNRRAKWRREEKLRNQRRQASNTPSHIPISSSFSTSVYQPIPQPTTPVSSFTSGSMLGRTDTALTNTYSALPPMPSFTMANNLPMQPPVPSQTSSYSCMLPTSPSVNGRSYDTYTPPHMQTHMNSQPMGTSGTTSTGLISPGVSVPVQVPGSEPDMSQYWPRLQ

The assay has as its target Paired box protein Pax-6 (Homo sapiens) (UniProt P26367). Put plainly: ATG_Pax6_CIS: Attagene CIS-FACTORIAL HepG2 Assay for human Paired Box 6 (PAX6) (AID 2282956). As to conditions: HepG2 CIS-FACTORIAL PAX6 reporter transcription, RNA readout; actives raise or lower the signal. The protocol:
ATG_CIS is a cell-based, multiplexed-readout assay that uses HepG2, a human liver cell line, with measurements taken at 24 hours after chemical dosing in a 24-well plate.ATG_Pax6_CIS is one of 52 assay component(s) measured or calculated from the ATG_CIS assay. It is designed to make measurements of mRNA induction, a form of inducible reporter, as detected with fluorescence intensity signals by Reverse transcription polymerase chain reaction (RT-PCR) and Capillary electrophoresis technology.Data from the assay component ATG_Pax6_CIS was analyzed into 1 assay endpoint. This assay endpoint, ATG_Pax6_CIS, was analyzed with bidirectional fitting relative to DMSO as the negative control and baseline of activity. Using a type of inducible reporter, measures of mRNA for gain or loss-of-signal activity can be used to understand the reporter gene at the transcription factor-level as they relate to the gene PAX6. Furthermore, this assay endpoint can be referred to as a primary readout, because this assay has produced multiple assay endpoints where this one serves a reporter gene function. To generalize the intended target to other relatable targets, this assay endpoint is annotated to the dna binding intended target family, where the subfamily is paired box protein.
Human liver HepG2 cells are transiently transfected with multiple reporter transcription units (MRTUs) in 6-well plates using FuGene 6 reagent (Roche; 3 ml FuGene/1 mg DNA). The MRTU constructs are regulated by a cis-regulating element (promoter). […] A major difference between the CIS and TRANS system is that in CIS activities of endogenous TFs are measured, whereas the TRANS assay evaluates changes in activities of exogenous, chimeric NR-Gal4 proteins. […] At the end of 24 hour incubation, total RNA was isolated using TriZol reagent (Invitrogen). The isolated RNA is then reverse-transcribed using oligo(dT) primer and Mo-MLV reverse transcriptase (Invitrogen) with DNAse I (Ambion) treatment for 30 min. The one-tenth of the produced cDNA was amplified by PCR using Taq DNA polymerase (Invitrogen) and two reporter sequence-specific primers. The PCR products were fluorescently labeled by primer extension with 6-arboxyfluorescein (6-FAM) 5'-labeled reporter sequence-specific primer (2 min at 95 C, 20 s at 68 C and 10 min at 72 C) and these products were digested with 5U of HpaI (New England Biolabs) for 2h at 37 C. The fragments were purified using Qiaquick PCR columns (Qiagen), analyzed on an ABI 3130xL genetic analyzer (Applied Biosystems) with peak positions identified by using a set of X-rhodamine (ROX)-labeled MapMarker1000 molecular weight standards (BioVentures). The raw capillary electrophoresis data was processed using Attagraph software (Attagene).
`O=C1c2ccccc2C(=O)c2cc(S(=O)(=O)O)ccc21`: the outcome was inactive.

As to `CCCC(CC)c1ccccc1` (stereo not given), the compound was called inactive. In the case of `Cc1c(C(=O)c2c[nH]n(C)c2=O)ccc(S(C)(=O)=O)c1C1=NOCC1`, the compound was classed as inactive.

`CCCCCC1=CCCC1=O`: the result was inactive.

On to `Cn1cccc1`, for which the call was inactive. `CC(C)OC(=O)c1ccccc1`: the call was inactive. As for `C=C(C)[C@@H]1CC=C(C)CC1`, the compound was called inactive.

By AC50 is commonly meant the midpoint of the concentration-response curve, whichever way the signal moves. With `C=C(C)C(=O)OCC(O)COc1ccc(C(C)(C)c2ccc(OCC(O)COC(=O)C(=C)C)cc2)cc1` (stereo not given), the AC50 was 42.2 µM (active). For `c1ccc(-c2nc3ccccc3[nH]2)cc1`, the compound was classed as inactive. With `CC(C)CC(=O)OCc1ccccc1`, the outcome was inactive. In the case of `CC1=CC(C)C(C=O)CC1` (stereo not given), the outcome was inactive.

With `CCCC=C(C=O)CC`, the call was inactive. As to `CC(C)c1ccc(O)c(C(C)C)c1`, the compound was classed as inactive. `O=C1CCCCCCCCCCC1`: the outcome was inactive. For `COc1ccc(C(=O)/C(Br)=C\C(=O)O)cc1`, the AC50 was 57.1 µM (active). `CC(C)(C)N`: the call was inactive. As for `CCCCCCCCCCCC(=O)OCC`, the result was inactive. Take `CCC(C)N` (stereo not given): the compound was classed as inactive. In the case of `CC1CCC(=O)C1=O` (stereo not given), the outcome was inactive. Turning to `CCCCCCCC(=O)OCC`, the call was inactive. Still for that read-out and setting: under `CCCCOCCOCCOC(C)=O` stands “inactive”; under `O=C(Cl)c1ccc(C(=O)Cl)cc1`, “inactive”; under `CC(=O)CCC=C(C)C`, “inactive”. Turning to `O=C(OCc1ccccc1)c1ccc(O)cc1`, the AC50 is 144 µM (active).

In the case of `CCCCCC[C@@H](O)C/C=C\CCCCCCCC(=O)OCC(O)CO` (stereo not given in full), the AC50 is 134 µM (active). Consider `Nc1ccc(C(=O)O)cc1`, for which the result was inactive. With `CC(C=O)c1ccccc1` (stereo not given), the result was inactive. Same read-out and setting: under `N#Cc1ccc(C(c2ccc(C#N)cc2)n2cncn2)cc1` stands “inactive”; under `CCCC1CCCC(=O)O1` (stereo not given), “inactive”; under `Cc1noc(NS(=O)(=O)c2ccc(N)cc2)c1C`, “inactive”. On the same count and under the same terms, under `CCCCOC(=O)CCC(C)=O` stands “inactive”; under `CCOC(=O)C1=NOC(c2ccccc2)(c2ccccc2)C1`, “inactive”. For `C=C1C[C@H]2[C@@H]3C=C(C)C4=CC(=O)CC[C@]4(C)[C@H]3CC[C@]2(C)[C@@]1(OC(C)=O)C(C)=O`, the AC50 was 63 µM (active). Regarding `CCNc1nc(NC(C)(C)C)nc(OC)n1`, the compound was called inactive.

Consider `CC(=O)OCc1ccccc1`, for which the call was inactive. Regarding `CC1=CCC(C(C)C)C=C1` (stereo not given), the compound was called inactive. In the case of `CCOC(=O)c1ccc(C)cc1`, the outcome was inactive. With `CC12CCC(CC1)C(C)(C)O2`, the result was inactive.

With `CCCCCOC(=O)CCCCC`, the compound was classed as inactive. For the compound `C=CCCCCCCCCO`, the result was inactive.
